Source: PubChem
Most compounds without a hit are left out; they make up all but 0.72% or so of the library.
RXFP1 agonist: qHTS Assay for Agonists of the Relaxin Receptor RXFP1; Potency, µM (top dose mostly 57.5 µM), usual class: activators; HEK293T-RXFP1 cAMP TR-FRET, 30 min; response scale: percent of porcine relaxin response, buffer zero; 370,000 tested, 0.3% active; note: nearly all actives have a fitted effect of over 60% in size
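cAMP rise read by TR-FRET after 30 min, 37C compound exposure (up to 58 uM) in RXFP1-transfected HEK293 cells with Ro 20174 present. EC50 from Hill-equation fits, with 29 nM porcine relaxin as 100% and buffer as basal.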
ERG-DNA inh: qHTS for Small Molecule Inhibitors of the ERG Ets/DNA interaction | fluorescence polarization, His-ERG Ets domain / labelled DNA | Potency, µM (titrated, usually from 76.9 µM), hits mostly inhibitors | 370,000 tested, 0.028% active | AID 624246, 2012; active = well fitted inhibition curve with a large enough effect in the polarisation, with a control signal flat; inconclusive = small, poorly fitted or top-dose-only effect, or effect the other way, or a change in a side signal; inactive = no such curve, though single readings can be large or run the other way; the % refers to the polarisation;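 note: polarization taken with two DNA probes labelled with fluorescein and Texas red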
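His-tagged ERG Ets domain (1 uM in the protein solution; 300mM KCl, 50mM Tris-HCl, 1mM EDTA, 1mM DTT, pH 7.5) received compound, then a probe mix of 5 nM fluorescein-DNA and 100nM Texas-615-DNA. Fluorescence polarization was read for both dyes.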
RXFP1 antagonist: qHTS Assay for Antagonists of the Relaxin Receptor RXFP1 | HEK293-RXFP1, relaxin-stimulated cAMP HTRF, 30 min; stronger effect = lower value | Relaxin receptor 1 (Homo sapiens), Q9HBX9 | activity change, negative = inhibition, % at 57.5 µM | 350,000 tested, 0.59% active | AID 1259400, 2018;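 active = activity change of -60% or lower, but not beyond a set lower limit; inconclusive = change between -60% and -40%, or beyond the set limit; inactive = change above -40%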
Mito fusion yeast: qHTS Assay for Small Molecule Inhibitors of Mitochondrial Division or Activators of Mitochondrial Fusion; S. cerevisiae fusion-defective mutant growth rescue, CellTiterGlo 48 h; Potency, µM (top dose mostly 46.1 µM), most hits filed as activators; AID 485298, 2010; 320,000 tested, 0.23% active; note: nearly all actives have a fitted effect of over 45% in size
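Growth-rescue viability read-out: after 48 h at the non-permissive 37C in glycerol/ethanol YPEG, yeast mitochondrial fusion mutants are measured by CellTiterGlo luminescence; compounds (23 nl pinned per well) restoring growth score as division inhibitors or fusion activators.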
miR-21 reporter: qHTS Assay for Modulators of miRNAs and/orActivators of miR-21; HeLa miR-21 FLuc reporter, luciferase, 48 h; Potency, µM (series often up to 38.3 µM), hits mostly activators; 340,000 tested, under 10 active; AID 2288, 2010;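 note: miR-21 action dims this reporter so a rising signal means less miR-21 action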
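HeLa cells stably expressing CMV-driven firefly luciferase with a downstream miR-21 binding sequence, endogenously expressing miR-21, were treated with titrations (up to about 40uM final) for 48 hours at 37 degree Celsius. Luciferase luminescence was read after lysis.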
ASM inhibitor: Inhibitors of Secretory Acid Sphingomyelinase (S-ASM): qHTS | placental ASM, HMU-PC fluorogenic substrate, 60 min | Potency, µM (top dose mostly 57.5 µM), hits mostly inhibitors | AID 504937, 2011 | Sphingomyelin phosphodiesterase (Homo sapiens), P17405 | 340,000 tested, 0.006% active
Target sequence (P17405 47-631 limits assumed): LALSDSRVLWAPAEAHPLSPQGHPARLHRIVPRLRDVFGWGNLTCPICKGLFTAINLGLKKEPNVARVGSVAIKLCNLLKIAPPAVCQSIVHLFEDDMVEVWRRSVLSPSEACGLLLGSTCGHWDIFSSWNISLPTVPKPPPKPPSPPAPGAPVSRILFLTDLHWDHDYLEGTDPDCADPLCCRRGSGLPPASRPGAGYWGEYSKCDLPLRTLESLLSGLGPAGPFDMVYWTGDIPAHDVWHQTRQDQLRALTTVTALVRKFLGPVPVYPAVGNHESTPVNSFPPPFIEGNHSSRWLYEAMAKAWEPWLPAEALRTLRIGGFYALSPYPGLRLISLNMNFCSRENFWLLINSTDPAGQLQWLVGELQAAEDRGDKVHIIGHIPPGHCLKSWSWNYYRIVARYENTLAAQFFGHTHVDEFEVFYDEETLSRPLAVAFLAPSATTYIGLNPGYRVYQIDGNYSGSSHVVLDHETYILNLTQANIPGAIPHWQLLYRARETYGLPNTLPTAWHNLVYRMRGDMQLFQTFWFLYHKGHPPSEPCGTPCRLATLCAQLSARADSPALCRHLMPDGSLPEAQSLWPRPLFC
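qHTS format. ASM enzyme prepared from human placenta hydrolyses the fluorogenic substrate HMU-PC0 (9 uM final) over 60 min at 37 °C after a 10 min compound preincubation.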
Hits are given with their value; n = inactive; u = inconclusive; x = no result given; [ ] = remark or other dose. Unless noted, calls come from the whole dose curve; as a rule, active = well fitted curve in the direction sought with a large enough effect; inconclusive = small, poorly fitted or top-dose-only effect, or another doubt; inactive = no such curve, though single readings can be large; an effect the other way counts as inactive or inconclusive.

SMILES	RXFP1 agonist	ERG-DNA inh	RXFP1 antagonist	Mito fusion yeast	miR-21 reporter	ASM inhibitor
N=C(N)SCc1cn(-c2ccccc2)nc1-c1ccc(Br)cc1	n	n	-79	n	u	n
COc1ccc(NC(=O)c2nnn(CC(=O)Nc3ccccc3OC)c2N)c(OC)c1	n	n	-102	n	n	n
Cc1cnc(C(=O)OCC(=O)Nc2ccc(Br)cc2F)cn1	n	n	n	n	x	n
CCCC[C@]12Cc3cc(C#N)ccc3C(O1)c1c(cc(C)n(-c3ccccc3)c1=O)O2	n[11.5 µM]	x	x	n[9.22 µM]	n[7.66 µM]	x
Cc1cc(C)c2sc(N(CCCN(C)C)C(=O)c3ccc(S(=O)(=O)N(C)C4CCCCC4)cc3)nc2c1	n	n	-84	n	x	n
O=C(O)c1ccc(Cn2c(SCc3cc(=O)n4cc(Br)ccc4n3)nc3ccsc3c2=O)cc1	16µM	x	x	n	n	x
O=C(Nc1ccccc1)N1N=C(c2cccs2)CC1c1cccs1 (stereo unspecified)	n	x	n	11µM	n	n
CC(C)[C@H](NS(=O)(=O)c1ccccc1)C(=O)OCC(=O)Nc1ccccc1Sc1ccccc1	n	n	n	22µM	n	n
Cc1cc(NC(=O)COC(=O)[C@@H](NS(=O)(=O)c2ccccc2)C(C)C)no1	n	n	n	n	n	n
CCOc1ccc(Cn2nnc(C(=O)NCc3ccc(OC)cc3)c2N)cc1	32µM	n	x	n	n	n
O=C(Nc1cccc([N+](=O)[O-])c1)c1cc2ccccc2cc1O	n	n	-69	n	n	n
O=C(O)c1ccccc1C(=O)Nc1cccc([N+](=O)[O-])c1	n	n	n	n	n	n
Cc1ccc(-c2nn(-c3ccccc3)cc2/C=N/O)cc1	n	n	-64	n	n	n
Cc1ccc(O)c(NC(=O)CCS(=O)(=O)c2nc(-c3cccs3)cc(C(F)(F)F)n2)c1	n	n	n	x	u	x
COC(CNC(=O)c1cnn2c(C)c(Cc3ccccc3)c(C)nc12)OC	n	n	n	n	n	n
CC1(C)C(=O)CC[C@@]2(C)[C@H]1CC[C@@]1(C)CC3=C(CC[C@@H]12)[C@@]1(C)CCC(=O)C(C)(C)[C@@H]1CC3	n	x	x	n	x	x
Cc1cccc(-n2c(-c3csc(C(C)C)c3)n[nH]c2=S)c1	n	n	-71	n	n	n
CCOC(=O)c1c(CN2CCN(C)CC2)n(-c2ccccc2)c2cc(Br)c(O)cc12	n	n	n	n	n	n
COc1ccc(C[C@@H]2OC3(C=CC(=O)C=C3)O[C@H]2Cc2ccc(OC)cc2)cc1	x	x	-92	x	x	n
CC(NCc1ccc2c(c1)OCO2)c1ccccc1 (stereo unspecified)	n	n	n	n	n	n
CC1(C)CC2(CC(c3ccc(F)cc3)c3ccc(O)cc3O2)NC(=S)N1 (stereo unspecified)	n	n	n	n	n	n
O=C1/C(=C/c2cccs2)CCC/C1=C\c1cccs1	n	n	n	n	n	n
Cc1ccc2nc(N(CCCN(C)C)C(=O)COc3ccc(Cl)cc3)sc2c1	n	n	n	n	n	n
CC1=NNC(=O)/C1=C\c1cn(-c2ccccc2)nc1-c1ccc(F)cc1	n	n	-61	n	n	n
COc1ccc(OC)c(CNC(=O)C2CCCCN2S(=O)(=O)c2ccc(F)cc2)c1 (stereo unspecified)	n	n	n	x	n	x
SMILES	RXFP1 agonist	ERG-DNA inh	RXFP1 antagonist	Mito fusion yeast	miR-21 reporter	ASM inhibitor
CC1(C)CC2(CC(c3ccccc3F)c3ccc(O)c(O)c3O2)NC(=S)N1 (stereo unspecified)	n	n	-76	n	n	n
CCOC(=O)c1c(CSC(=N)N)n(-c2ccccc2)c2cc(Br)c(OC(C)=O)cc12	n	n	-61	n	n	n
O=C(O)CCCCn1c(SCc2cc(=O)n3cc(Cl)ccc3n2)nc2ccsc2c1=O	u	n	n	n	n	n
OCC1O[C@H]([S-])[C@H](O)[C@@H](O)[C@@H]1O.[Au+] (stereo partly specified)	x	x	x	n	x	x
CCCCC/C=C/C/C=C/CCCCCCCC(=O)NC(C)c1ccccc1 (stereo unspecified)	x	x	n	x	x	x
Cc1ccccc1NS(=O)(=O)c1ccc2[nH]cc(C(=O)NCCc3ccccc3)c(=O)c2c1	n	n	n	n	n	x
CC1=NNC(=O)/C1=C\c1cn(-c2ccccc2)nc1-c1cccs1	n	n	u	n	u	n
O=C1/C(=C/c2ccsc2)CC/C1=C\c1cccs1	x	x	x	12µM	x	x
Cc1nc2c(C(=O)NC(C)c3ccccc3)cnn2c(C)c1Cc1ccccc1 (stereo unspecified)	n	n	-85	x	n	x
Cc1nc2c(C(=O)NCCc3ccc(Cl)cc3)cnn2c(C)c1Cc1ccc(F)cc1	n	n	-61	x	n	x
Cc1cc(=O)oc2cc(O[C@@H]3SC[C@@H](O)[C@H](O)[C@H]3O)ccc12	x	x	n	x	x	x
CCN(CC)c1ccc(NC(=O)C2COc3ccc(OC)cc3C2)c(C)c1 (stereo unspecified)	n	n	n	x	n	x
N#Cc1ccccc1NC(=O)c1cc2c(=O)n3ccccc3nc2s1	n	n	n	x	n	x
Cc1nnc(-c2cccc(Br)c2)c2cn(-c3ccccc3Cl)nc12	n	n	-64	n	n	n
O=C1C=CC2(C=C1)O[C@H](Cc1ccccc1)[C@@H](Cc1ccccc1)O2	x	n	u	x	x	n
COc1ccc(CCNC(=O)CSc2nc3ccsc3c(=O)n2CC2CCC(C(=O)O)CC2)cc1OC (stereo unspecified)	n	n	n	n	n	n
Cc1cc(C)c2sc(N(CCCN(C)C)C(=O)COc3ccc(Cl)cc3)nc2c1	n	n	-72	n	n	u
CC(=O)Nc1cc2nc(C)n(Cc3ccc([N+](=O)[O-])cc3)c2nc1C	n	n	n	n	n	n
Cc1nc2c(C(=O)NCCc3ccc(Cl)cc3)cnn2c(C)c1Cc1c(F)cccc1Cl	n	n	n	x	n	x
O=C(O)C1CCC(Cn2c(SCc3cc(=O)n4cc(Br)ccc4n3)nc3ccsc3c2=O)CC1 (stereo unspecified)	8.9µM	n	n	n	n	n
c1ccc(C(O[C@H]2CCCN(CCc3ccc4c(c3)OCO4)C2)c2ccccc2)cc1	x	x	-62	x	x	x
Clc1ccc(C(c2ccccc2Cl)C(Cl)Cl)cc1 (stereo unspecified)	n	n	-74	u	x	n
